Source: PubChem BioAssay AID1159580 (chemical genetic matrix, 2015)
Values joined by “and” are separate entries in the source; they are usually repeats but may differ in a detail not shown here. Equal entries are not always repeated. In all, about 5,500 compounds went through this assay and about 2,000 (36%) were called active. Another 18% or so got no clear call; they are omitted. Rule as the data show it: active = normalized growth mostly below about 0.91 (no sharp cut-off); inconclusive = no clear call, values can overlap the other calls; inactive = mostly above about 0.92. This is one part of the list.

Assay: chemical genetic growth profiling, strain panel (AID 1159580);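 also: tested at 20 µM; growth read once vehicle control cultures reached saturation at 30 °C; 1 = growth at the plate median or of vehicle wells; lower values mean less growth of the strain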
Conditions: growth OD

Measured: normalized growth

Nc1nc(N)c2nc(-c3ccccc3)c(N)nc2n1
inactive: S. cerevisiae deletion strains, locus YJR075W, strain HOC1, stronger effect = lower value 1.01 | S. cerevisiae deletion strains, locus YKL009W, strain mrt4, stronger effect = lower value 1.02 | S. cerevisiae deletion strains, locus YKL068W, stronger effect = lower value 1 | S. cerevisiae deletion strains, locus YKL085W, strain MDH1 (second series), stronger effect = lower value 1.01 | S. cerevisiae deletion strains, locus YKL085W, strain MDH1, stronger effect = lower value 1.01 | S. cerevisiae deletion strains, locus YKL160W, strain elf1, stronger effect = lower value 1 | S. cerevisiae deletion strains, locus YKL190W, strain CNB1, stronger effect = lower value 1 | S. cerevisiae deletion strains, locus YKR001C, strain vps1, stronger effect = lower value 1.02 | S. cerevisiae deletion strains, locus YKR026C, strain gcn3, stronger effect = lower value 1.01 | S. cerevisiae deletion strains, locus YKR091W, strain srl3, stronger effect = lower value 0.998 | S. cerevisiae deletion strains, locus YLL001W, strain dnm1, stronger effect = lower value 1 | S. cerevisiae deletion strains, locus YLL026W, stronger effect = lower value 0.999 | S. cerevisiae deletion strains, locus YLL041C, strain sdh2, stronger effect = lower value 0.999 | S. cerevisiae deletion strains, locus YLR027C, strain aat2, stronger effect = lower value 1.01 | S. cerevisiae deletion strains, locus YLR039C, strain RIC1, stronger effect = lower value 1.04 | S. cerevisiae deletion strains, locus YLR058C, strain SHM2, stronger effect = lower value 1 | S. cerevisiae deletion strains, locus YLR102C, strain apc9, stronger effect = lower value 1.01 | S. cerevisiae deletion strains, locus YLR113W, strain HOG1, stronger effect = lower value 1 | S. cerevisiae deletion strains, locus YLR221C, strain rsa3, stronger effect = lower value 0.975 | S. cerevisiae deletion strains, locus YLR258W, strain gsy2, stronger effect = lower value 0.999 | S. cerevisiae deletion strains, locus YLR262C, strain YPT6 (second series), stronger effect = lower value 1.02 | S. cerevisiae deletion strains, locus YLR262C, strain YPT6, stronger effect = lower value 1 | S. cerevisiae deletion strains, locus YLR268W, strain sec22, stronger effect = lower value 1.05 | S. cerevisiae deletion strains, locus YLR320W, strain mms22, stronger effect = lower value 0.99 | S. cerevisiae deletion strains, locus YLR330W, strain CHS5, stronger effect = lower value 1.01 | S. cerevisiae deletion strains, locus YLR342W, strain FKS1 (second series), stronger effect = lower value 1.02 | S. cerevisiae deletion strains, locus YLR342W, strain FKS1, stronger effect = lower value 0.996 | S. cerevisiae deletion strains, locus YLR357W, strain rsc2, stronger effect = lower value 1.01 | S. cerevisiae deletion strains, locus YLR370C, strain arc18, stronger effect = lower value 0.995 | S. cerevisiae deletion strains, locus YLR371W, strain rom2, stronger effect = lower value 1.01 | S. cerevisiae deletion strains, locus YLR384C, strain iki3, stronger effect = lower value 1.01 | S. cerevisiae deletion strains, locus YLR418C, strain cdc73, stronger effect = lower value 0.972 | S. cerevisiae deletion strains, locus YML016C, strain PPZ1, stronger effect = lower value 0.999 | S. cerevisiae deletion strains, locus YML032C, strain rad52, stronger effect = lower value 1.02 | S. cerevisiae deletion strains, locus YML120C, strain ndi1, stronger effect = lower value 1.02 | S. cerevisiae deletion strains, locus YML124C, strain tub3, stronger effect = lower value 1.01 | S. cerevisiae deletion strains, locus YMR058W, strain fet3, stronger effect = lower value 1.01 | S. cerevisiae deletion strains, locus YMR078C, strain ctf18, stronger effect = lower value 1 | S. cerevisiae deletion strains, locus YMR125W, strain sto1, stronger effect = lower value 1 | S. cerevisiae deletion strains, locus YMR129W, stronger effect = lower value 0.998 | S. cerevisiae deletion strains, locus YMR205C, strain PFK2, stronger effect = lower value 1.01 | S. cerevisiae deletion strains, locus YMR223W, strain ubp8, stronger effect = lower value 0.994 | S. cerevisiae deletion strains, locus YMR231W, strain pep5, stronger effect = lower value 0.997 | S. cerevisiae deletion strains, locus YMR263W, strain SAP30, stronger effect = lower value 1 and 0.995 | S. cerevisiae deletion strains, locus YMR307W, strain GAS1, stronger effect = lower value 1.04 and 1.01 | S. cerevisiae deletion strains, locus YNL067W, strain RPL9B, stronger effect = lower value 0.995 | S. cerevisiae deletion strains, locus YNL071W, strain lat1, stronger effect = lower value 0.996 | S. cerevisiae deletion strains, locus YNL153C, strain GIM3, stronger effect = lower value 1 | S. cerevisiae deletion strains, locus YNL175C, strain NOP13, stronger effect = lower value 0.987 | S. cerevisiae deletion strains, locus YNL183C, strain NPR1, stronger effect = lower value 0.933 | S. cerevisiae deletion strains, locus YNL197C, strain WHI3, stronger effect = lower value 0.967 | S. cerevisiae deletion strains, locus YNL209W, strain ssb2, stronger effect = lower value 1 | S. cerevisiae deletion strains, locus YNL224C, strain SQS1, stronger effect = lower value 0.995 | S. cerevisiae deletion strains, locus YNL233W, strain BNI4, stronger effect = lower value 1 | S. cerevisiae deletion strains, locus YNL248C, strain rpa49, stronger effect = lower value 0.969 | S. cerevisiae deletion strains, locus YNL250W, strain rad50, stronger effect = lower value 1 | S. cerevisiae deletion strains, locus YNL271C, strain bni1, stronger effect = lower value 1.01 | S. cerevisiae deletion strains, locus YNL298W, strain CLA4, stronger effect = lower value 1.03 | S. cerevisiae deletion strains, locus YNL307C, strain MCK1, stronger effect = lower value 1.01 | S. cerevisiae deletion strains, locus YNL322C, strain KRE1 (second series), stronger effect = lower value 1.01 | S. cerevisiae deletion strains, locus YNL322C, strain KRE1, stronger effect = lower value 1 | S. cerevisiae deletion strains, locus YNR049C, strain mso1, stronger effect = lower value 0.993 | S. cerevisiae deletion strains, locus YNR052C, strain pop2, stronger effect = lower value 1.01 | S. cerevisiae deletion strains, locus YOL006C, strain TOP1, stronger effect = lower value 1.02 | S. cerevisiae deletion strains, locus YOL012C, strain htz1 0.947 | S. cerevisiae deletion strains, locus YOL147C, strain pex11, stronger effect = lower value 1.01 | S. cerevisiae deletion strains, locus YOR001W, strain rrp6, stronger effect = lower value 1.01 | S. cerevisiae deletion strains, locus YOR061W, strain CKA2, stronger effect = lower value 0.999 | S. cerevisiae deletion strains, locus YOR069W, strain VPS5, stronger effect = lower value 1 | S. cerevisiae deletion strains, locus YOR070C, strain gyp1, stronger effect = lower value 0.991 | S. cerevisiae deletion strains, locus YOR080W, strain dia2, stronger effect = lower value 1.01 | S. cerevisiae deletion strains, locus YOR083W, strain WHI5 (second series), stronger effect = lower value 0.969 | S. cerevisiae deletion strains, locus YOR083W, strain WHI5, stronger effect = lower value 0.989 | S. cerevisiae deletion strains, locus YOR106W, strain vam3, stronger effect = lower value 1.02 | S. cerevisiae deletion strains, locus YOR136W, strain idh2, stronger effect = lower value 0.993 | S. cerevisiae deletion strains, locus YOR144C, strain elg1, stronger effect = lower value 1.01 | S. cerevisiae deletion strains, locus YOR184W, strain ser1, stronger effect = lower value 0.98 | S. cerevisiae deletion strains, locus YOR231W, strain MKK1, stronger effect = lower value 1.01 | S. cerevisiae deletion strains, locus YOR265W, strain rbl2, stronger effect = lower value 0.996 | S. cerevisiae deletion strains, locus YOR270C, strain vph1, stronger effect = lower value 1.01 | S. cerevisiae deletion strains, locus YOR290C, strain snf2, stronger effect = lower value 0.991 | S. cerevisiae deletion strains, locus YOR316C, strain cot1, stronger effect = lower value 1.01 | S. cerevisiae deletion strains, locus YPL051W, strain arl3, stronger effect = lower value 0.993 | S. cerevisiae deletion strains, locus YPL055C, strain LGE1, stronger effect = lower value 1.02 | S. cerevisiae deletion strains, locus YPL078C, strain atp4, stronger effect = lower value 1.01 | S. cerevisiae deletion strains, locus YPL106C, strain sse1, stronger effect = lower value 0.995 | S. cerevisiae deletion strains, locus YPL240C, strain hsp82, stronger effect = lower value 1 | S. cerevisiae deletion strains, locus YPL241C, strain CIN2, stronger effect = lower value 1 and 0.998 | S. cerevisiae deletion strains, locus YPL256C, strain CLN2, stronger effect = lower value 0.99 | S. cerevisiae deletion strains, locus YPR119W, strain clb2, stronger effect = lower value 1 | S. cerevisiae deletion strains, locus YPR141C, strain kar3, stronger effect = lower value 1.01 | S. cerevisiae deletion strains, locus YPR163C, strain tif3, stronger effect = lower value 1.02 | S. cerevisiae deletion strains, locus YPR167C, strain met16, stronger effect = lower value 1.01 | S. cerevisiae deletion strains, strain wtn01, stronger effect = lower value 1.01 | S. cerevisiae strains, strain wild type, stronger effect = lower value 0.997
